The source made the active and inactive calls. The calls were made as follows: active = hit-call score of the fitted dose curve at least 0.9, where 1 is the maximum; inactive = score below 0.9.
Tests used:
[1] = read-out: Human Leukocyte Antigen - DR isotype (HLADR), HLA-DRA (gene 3122); test: BSK_BE3C_HLADR: BioMAP Diversity Plus: BE3C Assay for Human Leukocyte Antigen - DR isotype (HLADR) Biomarker Activity (AID 2283032); conditions: primary human bronchial epithelial cells; actives raise or lower the signal
Procedure, shortened: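 Cell-surface HLA-DR ELISA readout at 24 h after dosing in the BE3C primary human lung bronchial epithelial system; gain or loss of signal against DMSO, with parallel sulforhodamine B staining of total protein for overt cytotoxicity.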

[2] = read-out: Vascular cell adhesion molecule 1 (VCAM1), VCAM1 (gene 7412); test: BSK_4H_VCAM1: BioMAP Diversity Plus: 4H Assay for Vascular cell adhesion molecule 1 (VCAM1) Biomarker Activity (AID 2283033); conditions: primary human endothelial cells (HUVEC); actives raise or lower the signal;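 also: cell-surface VCAM-1 protein measured by ELISA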
Procedure, shortened: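 VCAM-1 ELISA read 24 h after chemical dosing of HUVEC in the BioMAP 4H system, with gain or loss of signal fitted relative to DMSO. Parallel SRB staining (560 nm) checked overt cytotoxicity.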

[3] = read-out: Interferon-gamma inducible Protein 10 (IP10), CXCL10 (gene 3627); test: BSK_BE3C_IP10: BioMAP Diversity Plus: BE3C Assay for Interferon-gamma inducible Protein 10 (IP10) Biomarker Activity (AID 2283034); conditions: primary human bronchial epithelial cells; actives raise or lower the signal
Procedure, shortened: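 IP-10 quantified by ELISA in human primary bronchial epithelial cell cultures at 24 hours post-dosing. Gain or loss of signal fitted relative to DMSO; parallel SRB staining assessed overt cytotoxicity.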

[4] = read-out: Monokine induced gamma interferon (MIG), CXCL9 (gene 4283); test: BSK_BE3C_MIG: BioMAP Diversity Plus: BE3C Assay for Monokine induced gamma interferon (MIG) Biomarker Activity (AID 2283035); conditions: primary human bronchial epithelial cells; actives raise or lower the signal
Procedure, shortened: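 ELISA quantified MIG after 24 h exposure of primary bronchial epithelial cultures, analysed in both directions relative to DMSO. Cytotoxicity tracked in parallel cultures by sulforhodamine B staining.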

[5] = read-out: Transforming growth factor beta 1 (TGFb1), TGFB1 (gene 7040); test: BSK_BE3C_TGFb1: BioMAP Diversity Plus: BE3C Assay for Transforming growth factor beta 1 (TGFb1) Biomarker Activity (AID 2283036;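 also: TGF-b1 protein level measured by ELISA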); conditions: primary human bronchial epithelial cells; actives raise or lower the signal
Procedure, shortened: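 ELISA readout of TGF-b1 from human lung bronchial epithelial primary cells, taken 24 h post-treatment. Gain or loss of signal fitted relative to DMSO baseline, with parallel SRB staining for overt cytotoxicity.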

[6] = read-out: Plasminogen activator inhibitor-1 (PAI1), SERPINE1 (gene 5054); test: BSK_BE3C_PAI1: BioMAP Diversity Plus: BE3C Assay for Plasminogen activator inhibitor-1 (PAI1) Biomarker Activity (AID 2283037); conditions: primary human bronchial epithelial cells; actives raise or lower the signal
Procedure, shortened: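 PAI-1 was measured by ELISA in human primary bronchial epithelial cultures 24 h after chemical dosing, with cytotoxicity checked by SRB total-protein staining in parallel cultures. Activity was fitted in both directions relative to DMSO.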

[7] = read-out: urokinase plasminogen activator (uPA), PLAU (gene 5328); test: BSK_BE3C_uPA: BioMAP Diversity Plus: BE3C Assay for urokinase plasminogen activator (uPA) Biomarker Activity (AID 2283038); conditions: primary human bronchial epithelial cells; actives raise or lower the signal;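 also: uPA protein level quantified by ELISA in cell cultures; uPA read one day after compound addition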
Procedure, shortened: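 ELISA for uPA on human primary bronchial epithelial cultures 24 h post-treatment, gain or loss against DMSO. Parallel SRB staining (0.1% after 10% TCA fixation, 560 nm) assessed overt cytotoxicity.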

[8] = read-out: Urokinase-type plasminogen activator receptor (uPAR), PLAUR (gene 5329); test: BSK_BE3C_uPAR: BioMAP Diversity Plus: BE3C Assay for Urokinase-type plasminogen activator receptor (uPAR) Biomarker Activity (AID 2283039); conditions: primary human bronchial epithelial cells; actives raise or lower the signal;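 also: cells exposed to compound for one day before measurement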
Procedure, shortened: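 uPAR levels were measured by ELISA after 24 h compound treatment of primary human bronchial epithelial cells, fitted in both directions relative to DMSO. Parallel SRB staining served as the cytotoxicity read-out.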

[9] = read-out: Interleukin-6 (IL6), IL6 (gene 3569); test: BSK_CASM3C_IL6: BioMAP Diversity Plus: CASM3C Assay for Interleukin-6 (IL6) Biomarker Activity for (AID 2283040); conditions: primary human coronary artery smooth muscle cells; actives raise or lower the signal
[10] = read-out: Tissue plasminogen activator (tPA), PLAT (gene 5327); test: BSK_BE3C_tPA: BioMAP Diversity Plus: BE3C Assay for Tissue plasminogen activator (tPA) Biomarker Activity (AID 2283041); conditions: primary human bronchial epithelial cells; actives raise or lower the signal;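 also: tPA level quantified by ELISA one day after compound addition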
Procedure, shortened: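 tPA measured by ELISA 24 h after dosing human primary bronchial epithelial cells (BE3C system). Changes in either direction were fitted against DMSO. Parallel cultures were stained with SRB to flag overt cytotoxicity.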

[11] = read-out: Interleukin-8 (IL8), CXCL8 (gene 3576); test: BSK_CASM3C_IL8: BioMAP Diversity Plus: CASM3C Assay for Interleukin-8 (IL8) Biomarker Activity (AID 2283042); conditions: primary human coronary artery smooth muscle cells; actives raise or lower the signal;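 also: IL-8 protein level quantified by ELISA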
[12] = read-out: Human Leukocyte Antigen - DR isotype (HLADR), HLA-DRA (gene 3122); test: BSK_CASM3C_HLADR: BioMAP Diversity Plus: CASM3C Assay for Human Leukocyte Antigen - DR isotype (HLADR) Biomarker Activity (AID 2283043); conditions: primary human coronary artery smooth muscle cells; actives raise or lower the signal;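 also: cell-surface HLA-DR protein level quantified by ELISA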
[13] = read-out: Low-density lipoprotein receptor (LDLR), LDLR (gene 3949); test: BSK_CASM3C_LDLR: BioMAP Diversity Plus: CASM3C Assay for Low-density lipoprotein receptor (LDLR) Biomarker Activity (AID 2283045); conditions: primary human coronary artery smooth muscle cells; actives raise or lower the signal;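 also: LDLR protein level on the cell surface quantified by ELISA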
[14] = read-out: Monocyte Chemoattractant Protein-1 (MCP1), CCL2 (gene 6347); test: BSK_CASM3C_MCP1: BioMAP Diversity Plus: CASM3C Assay for Monocyte Chemoattractant Protein-1 (MCP1) Biomarker Activity (AID 2283046); conditions: primary human coronary artery smooth muscle cells; actives raise or lower the signal;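 also: MCP-1 level quantified by ELISA 24 h after dosing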
[15] = BSK_CASM3C_Proliferation: Cell Proliferation Assessment in the BioMAP Diversity Plus: CASM3C Assay (AID 2283047); conditions: primary human coronary artery smooth muscle cells;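 also: sulforhodamine B total protein stain as relative cell number at 560 nm; sub-confluent cells exposed 48 h before staining; fitted both ways against DMSO so gain or loss of cell number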
[16] = read-out: Monokine induced gamma interferon (MIG), CXCL9 (gene 4283); test: BSK_CASM3C_MIG: BioMAP Diversity Plus: CASM3C Assay for Monokine induced gamma interferon (MIG) Biomarker Activity (AID 2283048); conditions: primary human coronary artery smooth muscle cells; actives raise or lower the signal;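 also: MIG protein level measured by ELISA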
[17] = read-out: serum amyloid A (SAA), SAA1 (gene 6288); test: BSK_CASM3C_SAA: BioMAP Diversity Plus: CASM3C Assay for serum amyloid A (SAA) Biomarker Activity (AID 2283049); conditions: primary human coronary artery smooth muscle cells; actives raise or lower the signal;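 also: SAA protein level quantified by ELISA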
[18] = BSK_CASM3C_SRB: Viability Assessment in the BioMAP Diversity Plus: CASM3C Assay (AID 2283050); conditions: primary human coronary artery smooth muscle cells
[19] = read-out: Thrombomodulin, THBD (gene 7056); test: BSK_CASM3C_Thrombomodulin: BioMAP Diversity Plus: CASM3C Assay for Thrombomodulin Biomarker Activity (AID 2283051); conditions: primary human coronary artery smooth muscle cells; actives raise or lower the signal;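 also: thrombomodulin protein level measured by ELISA 24 h after dosing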
[20] = read-out: Macrophage colony-stimulating factor (MCSF), CSF1 (gene 1435); test: BSK_CASM3C_MCSF: BioMAP Diversity Plus: CASM3C Assay for Macrophage colony-stimulating factor (MCSF) Biomarker Activity (AID 2283044); conditions: primary human coronary artery smooth muscle cells; actives raise or lower the signal;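 also: M-CSF protein amount quantified by ELISA after 24 h exposure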

Measured: outcome

O=c1[nH]cnc2c1ncn2[C@H]1CC[C@@H](CO)O1
not listed: [20]
inactive: all other assays above

OC(CCl)CCl
not listed: [7]
inactive: all other assays above

Cn1c(=O)c2[nH]cnc2n(C)c1=O
inactive: all assays above

CC1(C)C(=O)N(Cl)C(=O)N1Cl
inactive: all assays above

c1ccc2c(c1)-c1cccc3c1c-2cc1ccccc13
not listed: [7]
inactive: all other assays above

CCCCCCCC/C=C\CCCCCCCC(=O)OC[C@@H](O)[C@H]1OC[C@H](O)[C@H]1O
not listed: [7]
inactive: all other assays above

O=C(NO)C1(NS(=O)(=O)c2ccc(Oc3ccc(F)cc3)cc2)CCOCC1
not listed: [7]
inactive: all other assays above
